About 2,000 (36%) of roughly 5,500 compounds were called active. Roughly 18% stayed inconclusive and do not appear here. Rule as the data show it: active = normalized growth mostly below about 0.91 (no sharp cut-off); inconclusive = no clear call, values can overlap the other calls; inactive = mostly above about 0.92. The list shows a part of the results.
Test: chemical genetic growth profiling, strain panel (AID 1159580);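 also: tested at 20 µM; growth read once vehicle control cultures reached saturation at 30 °C; 1 = growth at the plate median or of vehicle wells; lower values mean less growth of the strain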
Settings: S. cerevisiae deletion strains, growth OD

Measured: normalized growth

COc1cc(-c2cc(=O)c3c(O)c(OC)c(OC)c(OC)c3o2)cc(OC)c1OC
inactive: locus YAL021C, strain ccr4, hits give low values 1.01 | locus YAL026C, strain drs2, hits give low values 1.01 | locus YAL030W, strain snc1, hits give low values 1.01 | locus YBL061C, strain skt5, hits give low values 1.01 | locus YBR009C, strain hhf1, hits give low values 1.01 | locus YBR023C, strain chs3, hits give low values 1.01 | locus YBR171W, strain sec66, hits give low values 1.01 | locus YBR231C, strain swc5, hits give low values 1.01 | locus YBR279W, strain paf1, hits give low values 0.998 | locus YCL011C, strain gbp2, hits give low values 1.01 | locus YCL016C, strain dcc1, hits give low values 1.01 | locus YCL061C, strain MRC1, hits give low values 1.03 | locus YCL069W, strain vba3, hits give low values 1.01 | locus YCR088W, strain abp1, hits give low values 1.01 | locus YDL005C, strain med2, hits give low values 1.02 | locus YDL040C, strain nat1, hits give low values 1.01 | locus YDR001C, strain nth1, hits give low values 1.01 | locus YDR069C, strain doa4, hits give low values 1.02 | locus YDR137W, strain rgp1, hits give low values 0.997 | locus YDR159W, strain sac3, hits give low values 1.03 | locus YDR195W, strain ref2 1.02 | locus YDR297W, strain sur2, hits give low values 1.01 | locus YDR334W, strain swr1, hits give low values 1.01 | locus YDR335W, strain msn5, hits give low values 1.03 | locus YDR392W, strain spt3, hits give low values 0.97 | locus YEL003W, strain gim4, hits give low values 1.01 | locus YEL037C, strain rad23, hits give low values 1.01 | locus YEL061C, strain CIN8 (second series), hits give low values 1.01 | locus YER015W, strain faa2, hits give low values 1.01 | locus YER016W, strain bim1, hits give low values 1.02 | locus YER111C, strain swi4, hits give low values 1 | locus YER155C, strain BEM2 (second series), hits give low values 1 | locus YFR010W, strain ubp6, hits give low values 1.01 | locus YGL167C, strain pmr1, hits give low values 1.02 | locus YGL173C, strain kem1, hits give low values 1.01 | locus YGL227W, strain vid30, hits give low values 1.01 | locus YGL240W, strain doc1, hits give low values 1.04 | locus YGL253W, strain hxk2, hits give low values 1 | locus YHR013C, strain ard1, hits give low values 1 | locus YHR027C, strain rpn1, hits give low values 1.01 | locus YHR142W, strain chs7, hits give low values 0.99 | locus YJL092W, strain hpr5, hits give low values 1.02 | locus YJL095W, strain BCK1 (second series), hits give low values 1.01 | locus YJL115W, strain asf1, hits give low values 1.01 | locus YJL129C, strain trk1, hits give low values 1 | locus YJL154C, strain vps35, hits give low values 1.01 | locus YJL164C, strain tpk1, hits give low values 0.999 | locus YJL166W, strain qcr8, hits give low values 1.01 | locus YJL187C, strain SWE1, hits give low values 1.01 | locus YKL160W, strain elf1, hits give low values 1.01 | locus YKR026C, strain gcn3, hits give low values 1.01 | locus YKR091W, strain srl3, hits give low values 1.01 | locus YLL001W, strain dnm1, hits give low values 1.02 | locus YLL026W, hits give low values 1.01 | locus YLL041C, strain sdh2, hits give low values 1.01 | locus YLR027C, strain aat2, hits give low values 1.01 | locus YLR221C, strain rsa3, hits give low values 1 | locus YLR258W, strain gsy2, hits give low values 1.01 | locus YLR262C, strain YPT6 (second series), hits give low values 1.01 | locus YLR320W, strain mms22, hits give low values 1.02 | locus YLR342W, strain FKS1, hits give low values 1.02 | locus YLR357W, strain rsc2, hits give low values 0.994 | locus YLR370C, strain arc18, hits give low values 1.02 | locus YLR384C, strain iki3, hits give low values 1.01 | locus YML120C, strain ndi1, hits give low values 1 | locus YMR058W, strain fet3, hits give low values 1 | locus YMR125W, strain sto1, hits give low values 0.999 | locus YMR129W, hits give low values 1.01 | locus YMR205C, strain PFK2, hits give low values 1.02 | locus YMR231W, strain pep5, hits give low values 1.01 | locus YNL071W, strain lat1, hits give low values 1 | locus YNL209W, strain ssb2, hits give low values 1 | locus YNL248C, strain rpa49, hits give low values 1 | locus YNL322C, strain KRE1 (second series), hits give low values 1.02 | locus YNR049C, strain mso1, hits give low values 1.01 | locus YOR001W, strain rrp6, hits give low values 0.999 | locus YOR070C, strain gyp1, hits give low values 1 | locus YOR080W, strain dia2, hits give low values 1.01 | locus YOR083W, strain WHI5, hits give low values 0.995 | locus YOR106W, strain vam3, hits give low values 1 | locus YOR265W, strain rbl2, hits give low values 1.01 | locus YOR270C, strain vph1, hits give low values 0.99 | locus YOR290C, strain snf2, hits give low values 0.933 | locus YPL051W, strain arl3, hits give low values 1 | locus YPL078C, strain atp4, hits give low values 0.999 | locus YPL106C, strain sse1, hits give low values 1.03 | locus YPL240C, strain hsp82, hits give low values 1.01

Reference: PubChem BioAssay AID1159580 (chemical genetic matrix, 2015)
